Data: the supplement of paper PMC3724861
The sample as a whole holds a higher share of hits than the screen did. The hit rate among all sequences tested is not known here. Values without a mark were called inactive.

test system: T1, Caupolican (Caup) homeodomain DNA-binding domain; assay: PBM E-score (8-mer, recovered from the published 9-mer minima) (E-score (dimensionless, -0.5 to 0.5)); Drosophila protein; higher = stronger relative binding preference, active = 0.31 or more
T1 sequence: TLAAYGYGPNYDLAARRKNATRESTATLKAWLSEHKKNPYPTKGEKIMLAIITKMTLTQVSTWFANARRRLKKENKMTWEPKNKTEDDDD
How it was run: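 Caup's homeodomain DNA-binding domain (residues 214-303) was made by in vitro transcription and translation and applied at 100 nM to custom-designed protein binding microarrays. Each value is an enrichment score that gives relative binding preference for a short DNA word, with higher meaning stronger. The 8-mer values were recovered from published 9-mer scores, each of which was the minimum of its two constituent 8-mer scores. A cutoff of 0.31 marks candidate sites.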

Row | Sequence | PBM E-score
1 | TATGACAA | 0.314 (active)
2 | ACAACTTG | 0.271
3 | CATTTACA | 0.239
4 | ATTTAGTC | 0.0884
5 | AGCACACA | 0.0184
6 | CATACAAG | 0.3
7 | AACGGGCC | -0.162
8 | AACTTCAT | 0.108
9 | ACAACGTA | 0.255
10 | AATTGCAT | 0.0474
11 | GACGTGGA | -0.0891
12 | ACCACGTG | 0.0775
13 | ACATAACA | 0.332 (active)
14 | ATGTAGGC | 0.12
15 | CGTCGGCC | -0.224
16 | CTAATAAG | 0.0971
17 | AATACAAA | 0.284
18 | ATGACACA | 0.259
19 | CACATGGC | -0.0837
20 | ATATCGTC | 0.107
21 | TGAGTACA | 0.265
22 | AGATGTTA | 0.286
23 | CGTGTACA | ≥ 0.441 (active)
24 | CCCAGGCA | -0.162
25 | CTCACAAG | 0.0655

Row | Sequence | PBM E-score
26 | GCGCCCTA | -0.273
27 | GAAGTACA | 0.269
28 | ATACACGG | 0.299
29 | AGCGTAGC | -0.111
30 | AGAGCCTA | -0.0924
31 | ACAGCAAT | 0.163
32 | GCGTAACA | 0.221
33 | ATATGATC | 0.134
34 | CGAATTGC | -0.0371
35 | CTATACAA | 0.249
36 | CATGTCAA | 0.422 (active)
37 | CAACAACA | 0.408 (active)
38 | CTGTGCGA | -0.0551
39 | AGTGCGGA | -0.0562
40 | CGTCTGTC | 0.0202
41 | GACAAGAA | 0.297
42 | CGTGTTAC | 0.282
43 | AGTACAAC | 0.275
44 | ATATGTGG | 0.182
45 | AGACCCCT | -0.143
46 | CTAGTACA | 0.337 (active)
47 | ATATGCAA | 0.123
48 | AGTCGTCC | -0.0214
49 | AACAAGTC | 0.278
50 | AACATATT | ≥ 0.347 (active)

Row | Sequence | PBM E-score
51 | ACTTGTAG | 0.297
52 | TGTATACA | ≥ 0.356 (active)
53 | GATGTCCA | 0.195
54 | GCAGCGAC | -0.118
55 | AAGCATCA | 0.0394
56 | CTGTTACA | 0.33 (active)
57 | TGTAAACA | ≥ 0.36 (active)
58 | TATCTAGA | 0.0449
59 | CACACGTA | 0.142
60 | GTAGACAA | 0.313 (active)
61 | ACACCCGC | -0.0419
62 | AGAGATGA | -0.00602
63 | AACAAGAA | 0.321 (active)
64 | CCATGTCC | 0.292
65 | CCATGACA | 0.137
66 | ACCCAACT | -0.0182
67 | CTTAATCA | 0.013
68 | TACACATA | 0.343 (active)
69 | TCTCACAA | 0.048
70 | GGATGTGA | 0.081
71 | GCCACCTA | -0.192
72 | ACCATGCC | -0.0174
73 | CTCTGAAG | -0.17
74 | AGTAAGAC | 0.0795
75 | ATACACAG | 0.193

Row | Sequence | PBM E-score
76 | ATGTACGC | 0.29
77 | AAGAGTGC | 0.0487
78 | AGAACAAA | 0.191
79 | AAATACAC | 0.312 (active)
80 | GTCGCGAA | 0.00326
81 | ATGTAACA | 0.429 (active)
82 | AGTCACAG | 0.0714
83 | CGGTGTGA | 0.0901
84 | ATATGTCC | 0.261
85 | AAAGGTGC | -0.0982
86 | CTTATTAC | 0.0885
87 | GGATGTAC | 0.305
88 | AACGCAGA | -0.0244
89 | GTTGTCTA | 0.321 (active)
90 | AGGCCCAG | -0.214
91 | GGATACCC | -0.15
92 | GTAGTAGA | 0.0981
93 | CATCCTGA | 0.007
94 | TCTTGCAA | 0.0461
95 | AAGATGGC | -0.0976
96 | ACATGAGT | 0.305
97 | AGCTGAGG | -0.169
98 | CGTTAACA | 0.164
99 | CCCGTCGG | -0.289
100 | GAACTACA | 0.314 (active)

Row | Sequence | PBM E-score
101 | GGTGGCCA | -0.164
102 | CTAACATA | 0.28
103 | AACAACTG | 0.208
104 | TAACACAA | 0.319 (active)
105 | TCACAAGA | 0.131
106 | CAATGTAC | 0.287
107 | CCATATAA | 0.0843
108 | ACTGCCGG | -0.163
109 | CTATTGGA | 0.00708
110 | GTCAACAA | 0.285
111 | TTCACGAA | 0.0673
112 | CGTAAACG | -0.0383
113 | GCACACAA | 0.0665
114 | GATGAATC | 0.106
115 | AGCTCAAT | -0.0704
116 | CCAGTAAC | -0.0237
117 | ACACGAGG | 0.111
118 | CTTGTTGA | 0.26
119 | ATCATGTG | 0.226
120 | ATCGCAAG | -0.0386
121 | TCATGCAA | 0.146
122 | CTGTTAGA | 0.105
123 | CCGTGTGA | 0.0813
124 | ATAACAGG | 0.155
125 | GATGTCAC | 0.294

Row | Sequence | PBM E-score
126 | AACAGGGG | 0.0757
127 | CTGGTAAG | -0.00689
128 | AGACGCGC | -0.0474
129 | GACCTACC | -0.0746
130 | GGAATGAA | 0.00414
131 | ACCATGTC | 0.408 (active)
132 | CGGTAGGA | -0.0619
133 | CATGTTCG | 0.399 (active)
134 | ACTTGTCA | ≥ 0.378 (active)
135 | TAAGAACA | 0.313 (active)
136 | CTGTACGA | 0.203
137 | CACTGATG | 0.107
138 | ATACCAGC | -0.0192
139 | ATACATGA | 0.4 (active)
140 | ACATCAAT | 0.316 (active)
141 | GGTACACA | 0.28
142 | ACATGAAA | 0.314 (active)
143 | AAGTACCA | 0.195
144 | GAACATGA | 0.421 (active)
145 | ACCGTGTG | 0.115
